Measurements from the supplement of paper PMC8007513.
Where a name gives a salt, the structure may show the parent alone. ± gives the standard error. Out of some 1,300 compounds screened, about 130 (10%) showed an effect of 50% or more. For the sample, strong results were picked, then their nearest neighbours and some compounds at random.

Test system: Trichoderma virens ATCC 9645
Assay: growth yield (OD600) with compound + IPBC relative to untreated control; higher = less growth inhibition
Conditions: compound concentration: 100 uM, IPBC concentration: 200 ng/ml
Summary of the method: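 Growth appears as means of duplicate screens, relative to the control containing neither agent. To obtain it, OD600 was read on a BioTek EL800 at 40 h and 72 h. The cultures were 100 μl aliquots in 96-well plates at 30 °C, holding Trichoderma virens ATCC 9645 spores at 15,000 spores ml^−1 in potato dextrose broth, library compounds at 100 μM final, and, in some wells, a biocide at 200 ng ml^−1.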

Row | SMILES | growth yield (40 h) | growth yield (72 h)
1 | CCCN1CCCC[C@H]1C(=O)Nc1c(C)cccc1C [Ropivacaine hydrochloride] + CCCCNC(=O)OCC#CI [3-iodo-2-propynyl butylcarbamate (IPBC)] | 88.5 ± 1.4% | 91.98 ± 0.1%
2 | COc1cc(NC(C)CCCN)c2ncccc2c1 (configuration not stated) [Primaquine diphosphate] + CCCCNC(=O)OCC#CI [3-iodo-2-propynyl butylcarbamate (IPBC)] | 73.7 ± 11% | 117.7 ± 1.1%
3 | CC(=O)CC(c1ccccc1)c1c(O)c2ccccc2oc1=O (configuration not stated) [Warfarin] + CCCCNC(=O)OCC#CI [3-iodo-2-propynyl butylcarbamate (IPBC)] | 88.5 ± 2.1% | 93.03 ± 0.1%
4 | CC(C)OC(=O)CCC/C=C\C[C@@H]1[C@@H](CC[C@@H](O)CCc2ccccc2)[C@H](O)C[C@@H]1O [Latanoprost] + CCCCNC(=O)OCC#CI [3-iodo-2-propynyl butylcarbamate (IPBC)] | 90.5 ± 1.9% | 93 ± 3.9%
5 | CN(C)CCN(Cc1ccc(Cl)cc1)c1ccccn1 [Chloropyramine hydrochloride] + CCCCNC(=O)OCC#CI [3-iodo-2-propynyl butylcarbamate (IPBC)] | 76.1 ± 1.1% | 92.3 ± 2.3%
6 | CC(CCc1ccccc1)NCC(O)c1ccc(O)c(C(N)=O)c1 (configuration not stated) [Labetalol hydrochloride] + CCCCNC(=O)OCC#CI [3-iodo-2-propynyl butylcarbamate (IPBC)] | 73.38 ± 0.32% | 87.15 ± 0.1%
7 | c1ccc(-c2ccc(C(c3ccccc3)n3ccnc3)cc2)cc1 (configuration not stated) [Bifonazole] + CCCCNC(=O)OCC#CI [3-iodo-2-propynyl butylcarbamate (IPBC)] | 4.92 ± 0.16% | 3.25 ± 0.1%
8 | COc1ncnc(NS(=O)(=O)c2ccc(N)cc2)c1OC [Sulfadoxine] + CCCCNC(=O)OCC#CI [3-iodo-2-propynyl butylcarbamate (IPBC)] | 72.6 ± 2.4% | 84.7 ± 2.7%
9 | C[C@]12C/C(=C/O)C(=O)C[C@@H]1CC[C@@H]1[C@@H]2CC[C@@]2(C)[C@H]1CC[C@]2(C)O [Oxymetholone] + CCCCNC(=O)OCC#CI [3-iodo-2-propynyl butylcarbamate (IPBC)] | 112 ± 14% | 105 ± 9.2%
10 | CCCCOc1ccc(OCCCN2CCOCC2)cc1 [Pramoxine hydrochloride] + CCCCNC(=O)OCC#CI [3-iodo-2-propynyl butylcarbamate (IPBC)] | 80.1 ± 2.2% | 94 ± 3.1%
11 | NS(=O)(=O)c1cc2c(cc1Cl)NC(C(Cl)Cl)NS2(=O)=O (configuration not stated) [Trichlormethiazide] + CCCCNC(=O)OCC#CI [3-iodo-2-propynyl butylcarbamate (IPBC)] | 97.5 ± 16% | 97.3 ± 12%
12 | COc1cc2ncnc(Nc3ccc(F)c(Cl)c3)c2cc1OCCCN1CCOCC1 [Gefitinib] + CCCCNC(=O)OCC#CI [3-iodo-2-propynyl butylcarbamate (IPBC)] | 16.4 ± 5.2% | 10.5 ± 0.63%
13 | CCc1c(C)[nH]c2c1C(=O)C(CN1CCOCC1)CC2 (configuration not stated) [Molindone hydrochloride] + CCCCNC(=O)OCC#CI [3-iodo-2-propynyl butylcarbamate (IPBC)] | 102 ± 13% | 101 ± 8.9%
14 | COc1ccc(OC)c(C(O)CNC(=O)CN)c1 (configuration not stated) [Midodrine hydrochloride] + CCCCNC(=O)OCC#CI [3-iodo-2-propynyl butylcarbamate (IPBC)] | 96.1 ± 4.3% | 104 ± 2.1%
15 | CC(C)(C)NC[C@@H](O)COc1cccc2c1CCCC2=O [(+) -Levobunolol hydrochloride] + CCCCNC(=O)OCC#CI [3-iodo-2-propynyl butylcarbamate (IPBC)] | 97.8 ± 16% | 99.1 ± 12%
16 | COc1ccc(CN(CCN(C)C)c2ccccn2)cc1 [Pyrilamine maleate] + CCCCNC(=O)OCC#CI [3-iodo-2-propynyl butylcarbamate (IPBC)] | 82.8 ± 4.6% | 92.4 ± 4.9%
17 | Cc1[nH]cnc1CN1CCc2c(c3ccccc3n2C)C1=O [Alosetron hydrochloride] + CCCCNC(=O)OCC#CI [3-iodo-2-propynyl butylcarbamate (IPBC)] | 85.5 ± 1.3% | 87.89 ± 0.21%
18 | CCc1oc2ccccc2c1C(=O)c1cc(Br)c(O)c(Br)c1 [Benzbromarone] + CCCCNC(=O)OCC#CI [3-iodo-2-propynyl butylcarbamate (IPBC)] | 43.68 ± 0.16% | 99.3 ± 8.1%
19 | C#Cc1cccc(Nc2ncnc3cc(OCCOC)c(OCCOC)cc23)c1 [Erlotinib] + CCCCNC(=O)OCC#CI [3-iodo-2-propynyl butylcarbamate (IPBC)] | 98.2 ± 11% | 99.3 ± 3%
20 | CN(C)C(=O)Oc1cccc([N+](C)(C)C)c1 [Neostigmine bromide] + CCCCNC(=O)OCC#CI [3-iodo-2-propynyl butylcarbamate (IPBC)] | 83.4 ± 1.1% | 92.19 ± 0.52%
21 | O=C(C1CCCCC1)N1CC(=O)N2CCc3ccccc3C2C1 (configuration not stated) [Praziquantel] + CCCCNC(=O)OCC#CI [3-iodo-2-propynyl butylcarbamate (IPBC)] | 71 ± 7.5% | 87.3 ± 3.8%

Row | SMILES | growth yield (40 h) | growth yield (72 h)
22 | N[C@@H](Cc1cc(I)c(Oc2ccc(O)c(I)c2)c(I)c1)C(=O)O [Liothyronine] + CCCCNC(=O)OCC#CI [3-iodo-2-propynyl butylcarbamate (IPBC)] | 93.1 ± 10% | 98.1 ± 6.4%
23 | O=C(O)Cc1cc(I)c(Oc2ccc(O)c(I)c2)c(I)c1 [Tiratricol, 3,3',5-triiodothyroacetic acid] + CCCCNC(=O)OCC#CI [3-iodo-2-propynyl butylcarbamate (IPBC)] | 44 ± 1.8% | 73.41 ± 0.63%
24 | CCOc1ccc2c(c1)C(C)=CC(C)(C)N2 [Ethoxyquin] + CCCCNC(=O)OCC#CI [3-iodo-2-propynyl butylcarbamate (IPBC)] | 98.3 ± 17% | 98.9 ± 12%
25 | O=[N+]([O-])O[C@H]1CO[C@H]2[C@@H]1OC[C@H]2O[N+](=O)[O-] [Isosorbide dinitrate] + CCCCNC(=O)OCC#CI [3-iodo-2-propynyl butylcarbamate (IPBC)] | 90.9 ± 7.6% | 94.4 ± 5.7%
26 | C[C@]1(Cn2ccnn2)[C@H](C(=O)O)N2C(=O)C[C@H]2S1(=O)=O [Tazobactam] + CCCCNC(=O)OCC#CI [3-iodo-2-propynyl butylcarbamate (IPBC)] | 84.5 ± 0.95% | 87.15 ± 0.32%
27 | Oc1ncnc2[nH]ncc12 [Allopurinol] + CCCCNC(=O)OCC#CI [3-iodo-2-propynyl butylcarbamate (IPBC)] | 93.4 ± 4.8% | 94.28 ± 0.32%
28 | CCCC(C)(COC(N)=O)COC(=O)NC(C)C (configuration not stated) [Carisoprodol] + CCCCNC(=O)OCC#CI [3-iodo-2-propynyl butylcarbamate (IPBC)] | 84.8 ± 5.1% | 92.7 ± 5.5%
29 | CCN(CC)CCNc1ccc(CO)c2sc3ccccc3c(=O)c12 [Hycanthone] + CCCCNC(=O)OCC#CI [3-iodo-2-propynyl butylcarbamate (IPBC)] | 124 ± 2.7% | 120 ± 0.63%
30 | NC(Cc1cc(I)c(Oc2cc(I)c(O)c(I)c2)c(I)c1)C(=O)O (configuration not stated) [Thyroxine (L)] + CCCCNC(=O)OCC#CI [3-iodo-2-propynyl butylcarbamate (IPBC)] | 100 ± 11% | 98.8 ± 9%
31 | CO[C@@H]1[C@@H](OC(N)=O)[C@@H](O)[C@H](Oc2ccc3c(O)c(NC(=O)c4ccc(O)c(CC=C(C)C)c4)c(=O)oc3c2C)OC1(C)C [Novobiocin sodium salt] + CCCCNC(=O)OCC#CI [3-iodo-2-propynyl butylcarbamate (IPBC)] | 91.7 ± 12% | 115 ± 14%
32 | CCCCCCCCCCCCCCCC[N+](C)(C)CCN(Cc1ccc(OC)cc1)c1ncccn1 [Thonzonium bromide] + CCCCNC(=O)OCC#CI [3-iodo-2-propynyl butylcarbamate (IPBC)] | 3.34 ± 0.16% | 2.62 ± 0.1%
33 | O=c1oc2ccccc2c(O)c1Cc1c(O)c2ccccc2oc1=O [Dicumarol] + CCCCNC(=O)OCC#CI [3-iodo-2-propynyl butylcarbamate (IPBC)] | 92.3 ± 6.5% | 93.2 ± 3%
34 | C[C@@H]1CN([C@H]2CC[C@](C#N)(c3ccc(F)cc3)CC2)CC[C@]1(C(=O)O)c1ccccc1 [Levocabastine hydrochloride] + CCCCNC(=O)OCC#CI [3-iodo-2-propynyl butylcarbamate (IPBC)] | 118 ± 11% | 111 ± 7.3%
35 | N#Cc1ccc(C(c2ccc(C#N)cc2)n2cncn2)cc1 [Letrozole] + CCCCNC(=O)OCC#CI [3-iodo-2-propynyl butylcarbamate (IPBC)] | 98.6 ± 8.1% | 98.5 ± 1.6%
36 | CN(CCCCCCCCCCN(C)C(=O)Oc1cccc([N+](C)(C)C)c1)C(=O)Oc1cccc([N+](C)(C)C)c1 [Demecarium bromide] + CCCCNC(=O)OCC#CI [3-iodo-2-propynyl butylcarbamate (IPBC)] | 3.97 ± 0.16% | 2.73%
37 | C[C@]12C[C@H](O)[C@H]3[C@@H](CCC4=CC(=O)CC[C@@]43C)[C@@H]1CC[C@@H]2C(=O)CO [Corticosterone] + CCCCNC(=O)OCC#CI [3-iodo-2-propynyl butylcarbamate (IPBC)] | 94.2 ± 7.8% | 96.6 ± 5.6%
38 | CCN(C)C(=O)Oc1cccc([C@H](C)N(C)C)c1 [Rivastigmine] + CCCCNC(=O)OCC#CI [3-iodo-2-propynyl butylcarbamate (IPBC)] | 97.1 ± 4% | 95.1 ± 3.7%
39 | Cc1cc(N)c2ccccc2[n+]1CCCCCCCCCC[n+]1c(C)cc(N)c2ccccc21 [Dequalinium dichloride] + CCCCNC(=O)OCC#CI [3-iodo-2-propynyl butylcarbamate (IPBC)] | 3.81% | 2.94%
40 | C=C1c2cccc(O)c2C(=O)C2=C(O)[C@]3(O)C(=O)C(C(N)=O)=C(O)[C@@H](N(C)C)[C@@H]3[C@@H](O)[C@H]12 [Methacycline hydrochloride] + CCCCNC(=O)OCC#CI [3-iodo-2-propynyl butylcarbamate (IPBC)] | 94.2 ± 1.8% | 93.7 ± 0.94%
41 | C[C@]12C=CC(=O)C=C1CC[C@@H]1[C@@H]2[C@@H](O)C[C@@]2(C)[C@H]1CC[C@]2(O)C(=O)CO [Prednisolone] + CCCCNC(=O)OCC#CI [3-iodo-2-propynyl butylcarbamate (IPBC)] | 82.8 ± 2.1% | 92.5 ± 0.42%
